# Screen size: about 16,000 compounds; about 4,000 (25%) were called active. Inconclusive results (about 26%) are left out. Calls follow the shape of the dose curve; as a rule, active = well fitted curve in the direction sought with a large enough effect; inconclusive = small, poorly fitted or top-dose-only effect, or effect the other way; inactive = no such curve, though single readings can be large or run the other way. These entries were drawn from the full list.
# Molecular target: Cytochrome P450 2C9 (Homo sapiens) (UniProt P11712)
# Experiment: Cytochrome panel assay with activity outcomes
# Conditions: recombinant CYP, pro-luciferin dealkylation, luminescence, p450-cyp2c9; series mostly up to 57.1 µM
# % is scaled to controls: 0 for no effect and ±100 for the full control effect.
# Cytochrome P450 2C9 (Homo sapiens), sequence (P11712 whole entry, looked up): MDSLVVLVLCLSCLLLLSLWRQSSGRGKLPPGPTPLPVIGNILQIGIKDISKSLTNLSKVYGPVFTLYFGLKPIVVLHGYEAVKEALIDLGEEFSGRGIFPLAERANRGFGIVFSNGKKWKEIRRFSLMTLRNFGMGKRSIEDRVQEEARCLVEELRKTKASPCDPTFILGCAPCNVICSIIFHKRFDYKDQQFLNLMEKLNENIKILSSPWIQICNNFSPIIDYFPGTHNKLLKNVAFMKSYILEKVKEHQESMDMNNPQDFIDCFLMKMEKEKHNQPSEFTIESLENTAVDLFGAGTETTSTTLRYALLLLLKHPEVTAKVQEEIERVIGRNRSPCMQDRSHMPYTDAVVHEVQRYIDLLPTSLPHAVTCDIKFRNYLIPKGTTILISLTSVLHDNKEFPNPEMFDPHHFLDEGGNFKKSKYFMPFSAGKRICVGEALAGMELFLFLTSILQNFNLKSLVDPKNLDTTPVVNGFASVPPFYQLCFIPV
SMILES,"activity, negative = inhibition",AC50
Clc1ccc(N2CCCCCC2)nn1,–,inactive
CCOc1c(OC(C)=O)ccc(/C=C2\N=C(SCC)SC2=O)c1[N+](=O)[O-],–,5.62 µM (active)
CCCCn1nnnc1SCC(=O)N1CCCC1,–,inactive
COCCn1c(=O)c(-c2cc(F)cc(F)c2)nc2cncnc21,–,inactive
C[C@@H]1NC(=O)C/C=C\[C@@H](C)[C@@H]2C=C[C@H](O)[C@@H](COC(=O)[C@H](C)NC(=O)C/C=C\[C@@H](C)[C@@H]3C=C[C@H](O)[C@@H](COC1=O)O3)O2,5.32% [at 11.4 µM] (inactive),–
N#Cc1cccc(NC(=O)N2CC3(CCN(C(=O)c4ccco4)CC3)C2)c1,–,inactive
C=CCn1c(SCc2ccc3c(c2)OCO3)nc2scc(-c3ccco3)c2c1=O,–,inactive
CN(C)c1ccc(-c2cncnc2Nc2ccc(F)cc2)cc1,-2.26% [at 2.29 µM] (inactive),–
CCC/C=C(\CCC)C(NS(=O)(=O)c1cccc2cccnc12)c1ccc(C(=O)OC)cc1 (stereo unspecified),–,1.58 µM (active)
O=C(O)CN(CCN(CC(=O)O)CC(=O)O)CC(=O)O.[Mn],-0.525% [at 11.4 µM] (inactive),–
CCOC(=O)COc1c(OC)cc(Cl)cc1C1Nc2ccccc2C(=O)N1c1ccc(F)cc1 (stereo unspecified),–,0.282 µM (active)
COc1cc(N[C@@H](C)CCCN)c2ncccc2c1,–,inactive
C=CC[N+]1(CC#CCOC(c2ccccc2)c2ccccc2)CCOCC1,–,inactive
CCC(=O)O[C@H](CC(=O)O)C[N+](C)(C)C,–,inactive
CC1CSc2nc3sc4c(c3c(=O)n21)CCCC4 (stereo unspecified),–,14.1 µM (active)
N#CC(C#N)=CNCCN1CCN(C=C(C#N)C#N)CC1,5.25% [at 11.4 µM] (inactive),–
CCSC[C@@H](N)C(=O)O,4.58% [at 11.4 µM] (inactive),–
CCOC(=O)c1sc2nc3c(cc2c1N)COC(C)(CC)C3 (stereo unspecified),–,10 µM (active)
O=C(O)c1cc2c(o1)CCC/C2=N\O,–,inactive
COc1ccc(CNc2cc(-c3cccnc3)ncn2)c(OC)c1,17.1% [at 2.29 µM] (inactive),–
CC(C)c1ccccc1-n1c(SCC(=O)N2CCN(c3ccccc3)CC2)nnc1-c1cccnc1,–,11.2 µM (active)
Nc1[nH]n2c(=O)cc(-c3ccccc3)nc2c1N=Nc1ccccc1,–,15.8 µM (active)
Cc1cc(C)n(-c2nc3ccccc3c(=O)n2OCc2ccc(Cl)cc2)n1,–,5.62 µM (active)
CN(C)S(=O)(=O)Oc1ccc(Cl)cc1C(=O)Nc1cccc(C(F)(F)F)c1,–,7.94 µM (active)

SMILES,"activity, negative = inhibition",AC50
Cc1ccccc1NS(=O)(=O)c1ccc2[nH]cc(C(=O)NCCCN3CCOCC3)c(=O)c2c1,–,12.6 µM (active)
C[N+](C)(C)CCO,–,inactive
COc1cccc(-c2ccc3ncnc(N4CCN(C)CC4)c3c2)c1,-5.64% [at 2.29 µM] (inactive),–
CN1CCN(CC(=O)N2c3ccccc3Sc3cc4ccccc4cc32)CC1,5.77% [at 11.4 µM] (inactive),–
CC(C)(C)C(=O)NC(Nc1cccc2cccnc12)C(Cl)(Cl)Cl (stereo unspecified),–,1.26 µM (active)
CCOC(=O)C1CCCN(C(=O)CCCOc2cc(=O)n(C)c3ccccc23)C1 (stereo unspecified),–,inactive
COCCn1c(=O)c(-c2cn(C)c3ccccc23)nc2cnc(N3CCNCC3)nc21,–,inactive
CC1(C)O[C@H]2C[C@@H]3[C@H]4CCC5=CC(=O)CC[C@@]5(C)[C@]4(F)[C@@H](O)C[C@@]3(C)[C@@]2(C(=O)CCl)O1,-18.2% [at 25.6 µM] (inactive),–
Cc1ccc(NC(=O)CN2C(=O)S/C(=C\c3cccn3C)C2=O)cc1,–,inactive
NCCCc1c(-c2ccccc2)nc(N)[nH]c1=O,-12.1% [at 11.4 µM] (inactive),–
CCOC(=O)c1ccc(NC(=O)COc2ccccc2OC)cc1,–,17.8 µM (active)
COC(Cc1nnc(SC)n1-c1ccccc1)OC,–,inactive
Cn1c(=S)c2[nH]c(SCCN3C(=O)c4ccccc4C3=O)nc2n(C)c1=O,-3.8% [at 11.4 µM] (inactive),–
Cc1ccc(Nc2ncccc2C(=O)NCc2cccs2)c(C)c1,–,15.8 µM (active)
CC[C@H](C)[C@@H]1O[C@]2(CC[C@@H]1C)C[C@H]1C[C@H](CC=C(C)[C@@H](O[C@H]3C[C@H](OC)[C@H](O[C@H]4C[C@H](OC)[C@H](O)[C@H](C)O4)[C@H](C)O3)[C@@H](C)C=CC=C3CO[C@@H]4[C@@H](O)C(C)=C[C@H](C(=O)O1)[C@@]34O)O2,–,inactive
CN1CCC(N(C)C(=O)CCc2nc3ccccc3c(=O)[nH]2)CC1,–,inactive
O=C(c1n[nH]c(=O)c2ccccc12)N1CCN(C2c3ccccc3-c3ccccc32)CC1,–,2.82 µM (active)
CN(C)c1ccc(-c2ccc3ncnc(NC4CC4)c3c2)cc1,4.64% [at 2.29 µM] (inactive),–
CCN(CC)CCOC(=O)C1(C2CCCCC2)CCCCC1,–,inactive
O=C(O)CSc1sc(=S)sc1SCC(=O)O,–,inactive
Cc1ccc2nc(NC(=O)COC(=O)CSc3nc(C)cc(C)n3)sc2c1,–,3.98 µM (active)
O=C(O)CC[C@@H](C(=O)O)N1C(=O)c2ccccc2C1=O,–,inactive
O=S(=O)(Nc1ccc2oc(-c3ccccc3)nc2c1)c1ccccc1,–,0.794 µM (active)
CCc1cccc2c(C=C(C#N)C#N)cn(CC(=O)N3CCCCC3)c12,–,inactive

SMILES,"activity, negative = inhibition",AC50
O=C(c1cnccn1)N1CCC[C@@]2(CCN(C(c3ccccc3)c3ccccc3)C2)C1,–,inactive
CC(C)NCCOCCSc1ccc(Cl)cc1,–,inactive
CCc1cc2c(=O)c(-c3cnn(-c4ccccc4)c3)coc2c(CN2CCOCC2)c1O,–,2.51 µM (active)
CCc1nc(SCC(=O)NCCc2ccccc2)c2oc3ccccc3c2n1,–,1.12 µM (active)
COc1ncc2nc(CCc3ccccc3)c(=O)n(CCC#N)c2n1,–,inactive
COc1ccccc1NC(=S)NCCc1ccccc1,–,inactive
CCn1c2ccccc2c2nnc(NCCCO)nc21,5.48% [at 11.4 µM] (inactive),–
O=C(Nc1cccnc1)c1ccc(COc2cc(Cl)ccc2Cl)o1,–,14.1 µM (active)
O=C1CC(=Nc2ccccc2)NN1c1ccccc1,–,2.82 µM (active)
CCCC[C@@H]1C[C@H]1C(NC(=O)c1cccs1)c1ccc(-c2ccccc2)cc1 (stereo partly specified),–,1.58 µM (active)
CN(C)[C@H]1C(=O)C(C(=O)NCN2CCCC2)=C(O)[C@]2(O)C(=O)C3=C(O)c4c(O)cccc4[C@](C)(O)[C@H]3C[C@H]12,-10.5% [at 11.4 µM] (inactive),–
CC1(CCC(=O)OC2CCCCC2)OCCO1,-10.2% [at 11.4 µM] (inactive),–
CC(C)CN1CCC2(CC1)CCN(C(=O)c1ccncc1)CC2,–,inactive
Cc1cc(C)n(-c2cc(N3CCN(C(=O)c4ccc(C(C)(C)C)cc4)CC3)ccc2[N+](=O)[O-])n1,–,3.98 µM (active)
COc1cccc(C(=O)NCCN2CCN(c3ccc(Cl)cc3)CC2)c1,–,inactive
C[N+](C)(C)CCCCCNCC12CC3CC(CC(C3)C1)C2,–,inactive
COc1ccc2[nH]cc(CCNc3cc(-c4ccc(C(=O)N(C)C)cc4)ncn3)c2c1,8.96% [at 2.29 µM] (inactive),–
CC(=O)N1CCC2(CCN(Cc3nccs3)CC2)CC1,–,inactive
CC(=O)NCCNc1nc(-c2ccc3c(c2)OCO3)nc2ccccc12,5.84% [at 2.29 µM] (inactive),–
N=C(N)[C@H](N=Nc1ccccc1)C(N)=O,-7.82% [at 11.4 µM] (inactive),–
COc1ccccc1CN1CCCC2(CCN(S(C)(=O)=O)CC2)C1,–,inactive
COc1cccc(Nc2ncc3nc(CCc4ccccc4)c(=O)n(CCC#N)c3n2)c1,–,inactive
ON(CCc1ccncc1)Cc1ccccc1,–,3.98 µM (active)
COc1ccc(C2C(C#N)=C(N)OC3=C2C(=O)CC(C)(C)C3)c([N+](=O)[O-])c1OC (stereo unspecified),–,1 µM (active)

SMILES,"activity, negative = inhibition",AC50
CC(C)NC(=O)N1CCCC2(CCN(C(=O)c3ccncc3)CC2)C1,–,inactive
O=C(Cn1nc(C(F)F)cc1C(F)F)N/N=C/c1ccc2c(c1)OCO2,–,inactive
Cc1ccc(-n2nc(C)c3c2OC(N)=C(C#N)C3c2ccco2)cc1 (stereo unspecified),–,6.31 µM (active)
Cc1ccccc1[C@@H](OCCN(C)C)c1ccccc1,–,inactive
COc1ccc2c(Cl)c(-c3nnco3)sc2c1,–,inactive
CS(=O)(=O)c1ccccc1COC(=O)Nc1ccc(Cl)cc1,–,inactive
Cc1cc(OCCNCCO)cc(C)c1Cl,–,inactive
CC(=O)Nc1ccc(NC(=O)C2CCN(S(=O)(=O)c3cccc4nonc34)CC2)cc1,–,inactive
CC(C)(C)N(NC(=O)c1ccccc1)C(=O)c1cccc(C(=O)N(NC(=O)c2ccccc2)C(C)(C)C)c1,–,15.8 µM (active)
CC(C(=O)NC1CCCC1)N(C(=O)c1ccc(-c2ccccc2)[nH]1)c1ccccc1F (stereo unspecified),–,5.01 µM (active)
O=C(Nc1cccc(F)c1)/C(=C\c1ccco1)NC(=O)c1cccs1,–,31.6 µM (active)
COc1ccc(NC(=O)c2ccc(COc3ccccc3)o2)cc1,–,0.251 µM (active)
Cc1noc(C)c1C(=O)N1CCC2(CCCN(C(=O)Nc3ccccc3)C2)CC1,–,inactive
CC(C)=CCc1c2c(c3occ(-c4ccc(O)c(O)c4)c(=O)c3c1O)C=CC(C)(C)O2,–,3.16 µM (active)
c1cncc(-c2cccnc2)c1,–,inactive
CC(C)(C)c1ccc(O)c(CN(Cc2cc(C(C)(C)C)ccc2O)C2CCCCC2)c1,-4.75% [at 11.4 µM] (inactive),–
CN(C)CCNC(=O)c1cc(Br)ccc1Cl,–,inactive
COCCOC(=O)C1=C(C)NC(=O)N(C(C)=O)C1c1ccc(Cl)cc1 (stereo unspecified),–,4.47 µM (active)
COc1ccc2c(Cl)c(C(=O)NCCCn3ccnc3)sc2c1Cl,–,0.891 µM (active)
CC(=O)N[C@H](c1ccccc1)[C@@]1(C)C[C@@H]1[C@@H](C)C(=O)Nc1ccc2ccccc2c1,–,10 µM (active)
O=C(O)CCC(=O)Nc1ccc(C(=O)N2CCCCC2)cc1,–,inactive
CO[C@H]1COC(=O)C/C=C\[C@@H](C)COC(=O)[C@@H](OCc2ccccc2)/C=C\[C@@H]1C,-24.9% [at 11.4 µM] (inactive),–
CC(=O)Nc1ccccc1C(=O)C(=O)O,–,inactive
CCOc1cc(CNCCCN2CCOCC2)cc(Br)c1OCC(=O)Nc1cccc(C(F)(F)F)c1,–,inactive
